Reference: PubChem BioAssay
The source made the active and inactive calls.

How the values were obtained:
[1] = small molecules captured by biotinylated probe aFSTL3 – biochemical, small-molecule microarray, fluorescence 635/667, stem cell growth factor project, primary screen (AID 1064); settings: higher = more signal;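 note: measures binding of the biotinylated anti-FSTL3 antibody to printed compounds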
[2] = binders from COS7 lysate, DM2A8 probe, primary screen, torsin A project, cell lysate, small-molecule microarray, fluorescence 635/667 (AID 1065); settings: higher = more signal, COS7 lysate expressing mutant human TOR1A
[3] = small molecules captured by biotinylated probe aFGF2 – biochemical, small-molecule microarray, fluorescence 635/667, stem cell growth factor project, primary screen (AID 1067); settings: higher = more signal;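 note: measures binding of biotinylated aFGF2 protein to printed compounds on slides; z-score merges feature fluorescence and signal-to-noise across triplicate slides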
[4] = small molecules captured by biotinylated probe aFGF10 – biochemical, small-molecule microarray, fluorescence 635/667, stem cell growth factor project, primary screen (AID 1071); settings: higher = more signal;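 note: score merges 667 nm spot intensity and signal to noise from triplicate slides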
[5] = molecular target: Neurogenic locus notch homolog protein 2 (Homo sapiens) (UniProt Q04721); experiment: small molecules binding Notch2 protein – biochemical, small-molecule microarray, 635 nm fluorescence, stem cell growth factors, primary screen (AID 1073); settings: higher = more signal
[6] = molecular target: Pro-neuregulin-1, membrane-bound isoform (Homo sapiens) (UniProt Q02297); experiment: small molecules binding neuregulin-1 protein – biochemical, small-molecule microarray, fluorescence 635/667, psychiatric disease protein project, primary screen (AID 1075); settings: NRG1 binding, 635 nm fluorescence, higher = more signal;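 note: score combines 667 nm spot fluorescence with signal to noise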
[7] = test system: Neuregulin-1 EGF-like domain; experiment: small molecules binding NRG1 EGF domain – biochemical, small-molecule microarray, 635 nm fluorescence, primary screen (AID 1081); settings: higher = more signal;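 note: binding of the protein to compounds printed on small-molecule microarray slides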
[8] = FRG1 expression reporter modulators in myotubes – cell-based, C2C12 myotubes, firefly/Renilla luciferase, luminescence, FRG1 inhibition for FSHD, primary screen (AID 1084); settings: FRG1 promoter luciferase, higher = more signal, called active from +8 up or from −8 down
[9] = small molecules captured by biotinylated probe aFST – biochemical, small-molecule microarray, fluorescence 635/667, stem cell growth factor project, primary screen (AID 1086); settings: higher = more signal;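 note: score merges 667 nm fluorescence with signal-to-noise of each printed compound spot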
[10] = binders of probe aHhip on microarray, primary screen, stem cell growth factor project, biochemical, small-molecule microarray, fluorescence 635/667 (AID 1087); settings: higher = more signal;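 note: score merges spot fluorescence at 667nm with spot signal to noise ratio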
[11] = test system: PRMT1 (protein arginine N-methyltransferase 1); experiment: small molecules binding arginine methyltransferase PRMT1 – biochemical, small-molecule microarray, 635 nm fluorescence, primary screen (AID 1088); settings: higher = more signal;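 note: binding of Prmt1 protein to compounds spotted on small-molecule microarray slides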
[12] = growth effects on S. cerevisiae YJM789 – YJM789 clinical isolate, OD600, 24 h, basal, primary screen (AID 1089); settings: higher = more signal, called active from +8 up or from −8 down;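 note: growth of clinical yeast isolate S. cerevisiae YJM 789 seeded 1000 cells per well; test concentration not given here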
[13] = S. pombe growth modifiers, basal conditions – strain 972, OD600, 24 h, no modulator, primary screen (AID 1090);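 note: basal condition with compound alone and no growth modifier present; test concentration not given here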; settings: S. pombe 972 growth, higher = more signal, called active from +8 up or from −8 down
[14] = budding yeast growth modifiers under rapamycin – strain BY4716, OD600, 96 h, primary screen (AID 1091); note: test concentration not given here; settings: S. cerevisiae BY4716 + rapamycin, higher = more signal, called active from +8 up or from −8 down
[15] = molecular target: Torsin-1A-interacting protein 2 (Homo sapiens) (UniProt Q8NFQ8); experiment: small molecules binding lysate-expressed LULL1 – cell lysate, human LULL1 lysate, 635/667 nm fluorescence, primary screen (AID 1092); settings: small-molecule microarray, hLULL1 lysate binding, 635 nm fluorescence; higher = more signal;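 note: probe is lysate of COS7 cells overexpressing human LULL1; score merges per-feature 667 nm fluorescence with signal-to-noise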
[16] = optical density change of DRC41 E. coli – strain DRC41, OD650, 24 h, E. coli filamentation project, primary screen (AID 1093);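 note: MC1000 strain lacking acrAB efflux and sulA so SOS filamentation is blocked; test concentration not given here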; settings: E. coli DRC41 growth, higher = more signal, called active from +8 up or from −8 down
[17] = probe aLefty2 binding to arrayed compounds – biochemical, biotinylated probe, 635/667 nm fluorescence, primary screen (AID 1094); settings: small-molecule microarray, higher = more signal;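 note: score merges spot fluorescence near 667 nm with spot signal-to-noise ratio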
[18] = test system: Noggin (protein binding on small-molecule microarray); experiment: small molecules binding Noggin protein – biochemical, 635/667 nm fluorescence, primary screen (AID 1095); settings: 635 nm fluorescence, higher = more signal;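 note: score merges 667 nm feature fluorescence with signal to noise over triplicate slides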
[19] = molecular target: Neurogenic locus notch homolog protein 3 (Homo sapiens) (UniProt Q9UM47); experiment: small molecules binding NOTCH3 protein – biochemical, 635/667 nm fluorescence, primary screen (AID 1096); settings: small-molecule microarray, 635 nm fluorescence, higher = more signal
[20] = probe aEGFR binding to arrayed compounds – biochemical, biotinylated probe, 635/667 nm fluorescence, primary screen (AID 1097); settings: small-molecule microarray, higher = more signal;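 note: probe is a biotinylated anti-EGFR antibody binding compounds printed on slides; score combines fluorescence near 667 nm and signal to noise of each spot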

Neurogenic locus notch homolog protein 3 (Homo sapiens), sequence (Q9UM47 whole entry, looked up): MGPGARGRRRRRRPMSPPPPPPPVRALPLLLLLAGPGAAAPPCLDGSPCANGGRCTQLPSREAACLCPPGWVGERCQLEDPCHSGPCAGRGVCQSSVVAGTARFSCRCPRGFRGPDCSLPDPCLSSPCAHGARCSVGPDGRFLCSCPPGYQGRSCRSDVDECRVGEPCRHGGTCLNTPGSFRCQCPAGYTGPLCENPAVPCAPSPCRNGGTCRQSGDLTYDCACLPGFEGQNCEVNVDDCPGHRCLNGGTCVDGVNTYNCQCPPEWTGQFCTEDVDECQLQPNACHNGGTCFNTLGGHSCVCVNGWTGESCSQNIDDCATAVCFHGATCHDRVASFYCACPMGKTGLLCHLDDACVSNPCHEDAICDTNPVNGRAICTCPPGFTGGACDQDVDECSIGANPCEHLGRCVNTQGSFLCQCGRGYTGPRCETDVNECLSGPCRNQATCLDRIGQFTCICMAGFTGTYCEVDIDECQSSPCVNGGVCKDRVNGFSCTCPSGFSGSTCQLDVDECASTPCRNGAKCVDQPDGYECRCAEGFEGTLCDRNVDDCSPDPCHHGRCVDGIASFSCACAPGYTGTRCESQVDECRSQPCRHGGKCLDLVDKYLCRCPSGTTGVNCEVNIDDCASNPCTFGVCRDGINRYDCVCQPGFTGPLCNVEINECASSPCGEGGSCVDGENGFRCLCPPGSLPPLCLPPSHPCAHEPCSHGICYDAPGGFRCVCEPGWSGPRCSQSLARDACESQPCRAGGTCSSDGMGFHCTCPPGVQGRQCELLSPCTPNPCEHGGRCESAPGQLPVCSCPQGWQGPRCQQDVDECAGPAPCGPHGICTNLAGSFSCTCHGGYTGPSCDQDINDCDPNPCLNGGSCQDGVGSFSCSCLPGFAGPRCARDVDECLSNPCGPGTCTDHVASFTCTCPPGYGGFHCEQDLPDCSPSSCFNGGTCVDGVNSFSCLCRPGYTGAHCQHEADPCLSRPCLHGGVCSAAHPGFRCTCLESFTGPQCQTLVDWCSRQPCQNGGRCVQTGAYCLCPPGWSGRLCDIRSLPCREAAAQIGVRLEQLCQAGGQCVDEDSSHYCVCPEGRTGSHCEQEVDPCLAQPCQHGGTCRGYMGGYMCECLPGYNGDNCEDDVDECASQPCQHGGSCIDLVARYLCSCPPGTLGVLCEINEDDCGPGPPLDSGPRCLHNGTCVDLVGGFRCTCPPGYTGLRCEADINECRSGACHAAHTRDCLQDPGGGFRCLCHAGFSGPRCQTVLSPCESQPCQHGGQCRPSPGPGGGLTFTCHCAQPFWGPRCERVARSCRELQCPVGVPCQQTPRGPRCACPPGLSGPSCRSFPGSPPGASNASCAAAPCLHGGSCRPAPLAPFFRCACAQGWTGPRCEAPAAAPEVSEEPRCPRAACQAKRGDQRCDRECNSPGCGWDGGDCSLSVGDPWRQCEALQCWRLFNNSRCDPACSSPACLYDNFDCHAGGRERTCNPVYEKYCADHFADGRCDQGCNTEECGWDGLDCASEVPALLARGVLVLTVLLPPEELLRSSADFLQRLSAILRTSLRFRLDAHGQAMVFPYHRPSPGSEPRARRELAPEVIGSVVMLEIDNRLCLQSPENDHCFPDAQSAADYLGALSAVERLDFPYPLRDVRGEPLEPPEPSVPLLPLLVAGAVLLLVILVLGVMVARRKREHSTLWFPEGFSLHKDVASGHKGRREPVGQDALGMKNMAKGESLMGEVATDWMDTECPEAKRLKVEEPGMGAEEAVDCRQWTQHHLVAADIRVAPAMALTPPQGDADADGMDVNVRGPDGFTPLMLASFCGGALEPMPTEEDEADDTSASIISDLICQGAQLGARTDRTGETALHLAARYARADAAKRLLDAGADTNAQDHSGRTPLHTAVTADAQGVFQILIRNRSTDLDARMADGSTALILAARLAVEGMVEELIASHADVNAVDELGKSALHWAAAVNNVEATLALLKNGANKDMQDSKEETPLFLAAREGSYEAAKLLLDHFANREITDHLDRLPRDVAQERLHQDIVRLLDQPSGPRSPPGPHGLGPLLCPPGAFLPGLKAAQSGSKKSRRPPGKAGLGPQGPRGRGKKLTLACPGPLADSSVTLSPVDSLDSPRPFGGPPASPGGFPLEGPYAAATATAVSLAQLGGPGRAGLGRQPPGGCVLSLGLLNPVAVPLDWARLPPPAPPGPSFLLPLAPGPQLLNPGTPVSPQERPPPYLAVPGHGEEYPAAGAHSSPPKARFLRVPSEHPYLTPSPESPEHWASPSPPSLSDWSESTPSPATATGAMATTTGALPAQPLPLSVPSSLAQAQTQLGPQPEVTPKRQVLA
Torsin-1A-interacting protein 2 (Homo sapiens), sequence (Q8NFQ8 whole entry, looked up): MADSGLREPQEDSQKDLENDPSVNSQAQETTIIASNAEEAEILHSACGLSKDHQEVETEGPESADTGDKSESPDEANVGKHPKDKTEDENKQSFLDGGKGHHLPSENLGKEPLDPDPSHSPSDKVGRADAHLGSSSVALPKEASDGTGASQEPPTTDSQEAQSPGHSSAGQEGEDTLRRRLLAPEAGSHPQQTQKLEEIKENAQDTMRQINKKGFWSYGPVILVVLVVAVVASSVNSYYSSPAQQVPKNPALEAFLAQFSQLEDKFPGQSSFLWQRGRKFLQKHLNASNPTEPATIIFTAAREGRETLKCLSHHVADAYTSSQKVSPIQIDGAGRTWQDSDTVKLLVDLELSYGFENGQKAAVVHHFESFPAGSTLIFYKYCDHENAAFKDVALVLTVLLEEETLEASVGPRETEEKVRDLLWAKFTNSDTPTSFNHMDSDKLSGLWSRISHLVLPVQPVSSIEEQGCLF
Pro-neuregulin-1, membrane-bound isoform (Homo sapiens), sequence (Q02297 whole entry, looked up, the tested form may be a part, canonical isoform): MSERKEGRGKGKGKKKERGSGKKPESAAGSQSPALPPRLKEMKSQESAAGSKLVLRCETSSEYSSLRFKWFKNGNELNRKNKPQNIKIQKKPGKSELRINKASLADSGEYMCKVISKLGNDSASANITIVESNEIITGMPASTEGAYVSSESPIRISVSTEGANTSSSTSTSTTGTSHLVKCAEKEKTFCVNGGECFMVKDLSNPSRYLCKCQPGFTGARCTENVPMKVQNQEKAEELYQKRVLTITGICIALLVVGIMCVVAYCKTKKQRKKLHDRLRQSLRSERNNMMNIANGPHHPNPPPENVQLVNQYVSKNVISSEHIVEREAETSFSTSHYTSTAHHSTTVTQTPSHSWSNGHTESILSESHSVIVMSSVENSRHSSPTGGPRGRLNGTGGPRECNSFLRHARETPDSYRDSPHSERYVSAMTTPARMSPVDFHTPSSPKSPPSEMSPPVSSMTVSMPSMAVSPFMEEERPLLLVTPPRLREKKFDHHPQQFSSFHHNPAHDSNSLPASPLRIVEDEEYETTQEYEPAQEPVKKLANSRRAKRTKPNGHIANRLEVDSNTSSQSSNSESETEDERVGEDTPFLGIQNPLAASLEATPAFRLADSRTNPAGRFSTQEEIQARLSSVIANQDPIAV

| SMILES | composite z-score [1] | composite z-score [2] | composite z-score [3] | composite z-score [4] | composite z-score [5] | composite z-score [6] | composite z-score [7] | z-score [8] | composite z-score [9] | composite z-score [10] | composite z-score [11] | z-score [12] | z-score [13] | z-score [14] | composite z-score [15] | z-score [16] | composite z-score [17] | composite z-score [18] | composite z-score [19] | composite z-score [20] |
| --- | --- | --- | --- | --- | --- | --- | --- | --- | --- | --- | --- | --- | --- | --- | --- | --- | --- | --- | --- | --- |
| O=C(CS)NCCCCCNC(=O)[C@@H]1C[C@@H]2C(=O)NCC(=O)N2[C@@H]1c1ccc(O)cc1 | -0.0188 | 0.654 | -0.11 | 0.0152 | -0.966 | 0.317 | 1.39 | 0.111 (inactive) | -0.155 | -0.0003 | 1.08 | 0.118 (inactive) | -0.771 (inactive) | 0.494 (inactive) | 1.47 | 2.13 (inactive) | -0.124 | 0.362 | 0.179 | -0.15 |
| CCOC(=O)C1=CCC(c2ccc(F)cc2)N(S(=O)(=O)c2ccc(C)cc2)C1 (stereo not given) | 0.605 | 0.816 | 0.0198 | -0.105 | 0.552 | 0.199 | 0.116 | -2.7 (inactive) | 0.135 | -0.226 | 0.249 | 0.265 (inactive) | 0.639 (inactive) | 1.68 (inactive) | 0.799 | -0.704 (inactive) | -0.0396 | -0.0456 | 0.284 | -0.0839 |
| O[C@@H](Cc1ccccc1)[C@@H](/C=C/C1CC1)NCc1cccc(Cl)c1 | 1.53 | 0.0563 | -0.224 | -0.813 | -1.43 | -0.146 | -0.344 | -0.715 (inactive) | -0.699 | -0.0994 | -0.534 | -2.26 (inactive) | -19 (active) | -2.31 (inactive) | -0.44 | -0.59 (inactive) | 0.0558 | -1.08 | -0.419 | -0.296 |
| CCOc1ccc(N2C(=O)CSC2c2cccc([N+](=O)[O-])c2)cc1 (stereo not given) | -0.368 | -0.113 | 0.0525 | 0.839 | 1.22 | 1.64 | 1.29 | 0.541 (inactive) | 0.569 | -0.199 | 0.971 | 0.493 (inactive) | 0.527 (inactive) | 0.712 (inactive) | 1.63 | 1.01 (inactive) | -0.0555 | 0.154 | 0.699 | -0.0697 |
| C=C(CCCC)C(=O)CC[C@H](OC(=O)c1cccnc1)c1ccc(OCCO)cc1 | 0.242 | 1.4 | -0.116 | 0.149 | -0.65 | 0.766 | 0.761 | -0.916 (inactive) | -0.0065 | -0.0994 | 0.417 | 0.0275 (inactive) | -3.48 (inactive) | 0.364 (inactive) | 0.434 | 0.02 (inactive) | -0.0547 | 0.134 | -0.364 | 0.0089 |
| CS(=O)(=O)CCOC(=O)C1=CC(CCCO)=CC(c2ccc(CN3CCCC3)cc2)N(Cc2cccc(OC(F)(F)F)c2)C=C1C(=O)OCCS(C)(=O)=O (stereo not given) | 0.384 | 0.851 | 0.0036 | 0.952 | 0.978 | 0.691 | 0.909 | 0.173 (inactive) | 0.66 | 0.154 | 1.57 | 0.441 (inactive) | -12.9 (active) | -0.805 (inactive) | 2.62 | -1.05 (inactive) | 0.336 | 0.738 | 1.13 | 0.172 |
| O=C(O)[C@H]1C[C@H]2C(=O)N3CCC[C@H]3C(=O)N2[C@H]1c1ccc(O)cc1 | 1.22 | -0.104 | -0.195 | -0.929 | -2.12 | -0.0857 | 0.804 | -0.305 (inactive) | -0.834 | 0.147 | -0.57 | 0.428 (inactive) | -0.613 (inactive) | 0.333 (inactive) | 0.631 | 0.863 (inactive) | 0.0212 | -0.571 | -1.23 | -0.268 |
| O=C1C2C=CC(C(O)c3c(F)cccc3Cl)N(Nc3ccccc3F)C2C(=O)N1c1ccccc1 (stereo not given) | 0.472 | 0.374 | 0.11 | 0.574 | 1.65 | 1.37 | 1.15 | -3.2 (inactive) | 1.04 | 0.113 | 0.0998 | 0.232 (inactive) | 1.03 (inactive) | 0.722 (inactive) | 2.98 | -0.744 (inactive) | 0.17 | 0.0424 | 1.05 | 0.196 |
| COCCOC(=O)N1C(=O)[C@@]2(c3cc(C#CC4(O)CCCCCC4)ccc31)[C@H](C(=O)Nc1nc3ccccc3s1)[C@H]1C(=O)O[C@H](c3ccccc3)[C@H](c3ccccc3)N1[C@@H]2c1ccc(OCCO)cc1 | -0.568 | 0.392 | -0.083 | 0.797 | 1.07 | 0.727 | 1.15 | 4.24 (inactive) | 0.277 | 0.0749 | 1.55 | 2.38 (inactive) | 1.32 (inactive) | 4.01 (inactive) | 1.87 | 0.76 (inactive) | -0.0458 | 1.45 | 1.09 | 0.0064 |
| COc1ccc(C(O)C2C=CC3C(=O)N(C)C(=O)C3N2NC(=O)OC(C)(C)C)c2ccccc12 (stereo not given) | 0.152 | -0.129 | -0.0107 | 0.669 | 1.62 | 1.81 | 0.937 | -1.35 (inactive) | 1.37 | 0.0881 | 1.57 | -0.842 (inactive) | 1.64 (inactive) | 0.577 (inactive) | 3.12 | -0.618 (inactive) | 0.284 | -0.149 | 1.08 | 0.0185 |
